# Assay results as given in PubChem BioAssay (Tox21).
# Results filed as inconclusive are left out. Calls of active or inactive are those of the source. Unless noted, calls come from the whole dose curve.
# Assay: cAMP Responsive Elements (CRE) small molecule agonists, cell-based qHTS assay (AID 1963590)
# Conditions: CRE-bla HEK293T, beta-lactamase FRET ratio, 3 h; series mostly up to 92.4 µM; activation: at the top concentration
# Method in brief: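 Agonist mode: compound added to CRE-bla HEK 293T cells (2,000/well, 18 h after plating) for 3 h at 37 C/5% CO2. Reporter activity detected via FRET beta-lactamase substrate, 2 h room-temperature loading.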
# % is set by controls: 0 for no effect and ±100 for the full control effect.
SMILES,activation,Potency
CC(C)=CC(C)(C)C,0.306% (inactive),
CCCC/C=C/CCCCO,-1.14% (inactive),
C[C@H](CS)C(=O)N1CCC[C@H]1C(=O)O,-0.521% [at 42.5 µM] (inactive),
Cc1ccccc1N=Nc1ccc(N=Nc2c(O)ccc3ccccc23)c(C)c1,0.329% [at 42.5 µM] (inactive),
CC1CN(c2ccccc2)NC1=O (configuration not stated),-3.69% (inactive),
O=C(NCC(O)CO)c1c(I)c(C(=O)NCC(O)CO)c(I)c(N(CCO)C(=O)CO)c1I (configuration not stated),-0.88% [at 42.5 µM] (inactive),
O=[N+]([O-])c1ccc2ncccc2c1,-3.2% (inactive),
CCN(CC)CC,2.26% (inactive),
CO,-1.17% (inactive),
COC(=O)/C=C/C(C)=C\C=C\C(C)=C\C=C\C=C(C)\C=C\C=C(C)\C=C\C(=O)O,1.07% (inactive),
C[C@H]1[C@H](NC(=O)/C(=N/OC(C)(C)C(=O)O)c2csc(N)n2)C(=O)N1S(=O)(=O)O (stereo in doubt),0.261% [at 42.5 µM] (inactive),
Oc1ccc2ccccc2c1,,inactive
COC(C(=O)O)c1ccccc1 (configuration not stated),0.283% (inactive),
CS(=O)(=O)Nc1ccc([N+](=O)[O-])cc1Oc1ccccc1,,inactive
CN(C)CC/C=C1\c2ccccc2COc2ccccc21,0.312% [at 42.5 µM] (inactive),
Cc1c(Nc2ncccc2C(=O)O)cccc1C(F)(F)F,-2.05% [at 42.5 µM] (inactive),
O=C(CS(=O)Cc1ccco1)NC/C=C\COc1cc(CN2CCCCC2)ccn1 (configuration not stated),-0.421% [at 42.5 µM] (inactive),
O=P(c1ccccc1)(c1ccccc1)c1ccccc1,-0.613% (inactive),
Oc1ccc(N=Nc2ccccc2)cc1,-2.51% (inactive),
CN(CCCN1c2ccccc2CCc2ccccc21)CC(=O)c1ccc(Cl)cc1,-0.191% [at 42.5 µM] (inactive),
C=C/C=C/C=C/CCCCC,0.016% [at 19 µM] (inactive),
CCCCCCOC(=O)c1ccccc1,-2.36% (inactive),
CC(=O)OCC=C(C)C,2.04% [at 42.5 µM] (inactive),

# Assay: cAMP Responsive Elements (CRE) small molecule antagonists, cell-based qHTS assay (AID 1963591; active = well fitted inhibition curve with a large enough effect in the signal ratio in the repeat runs, not every such curve was filed as active; the % refers to the signal ratio; note: potency is the fitted concentration of half-maximal effect)
# Conditions: CRE-bla HEK293T, beta-lactamase FRET ratio; series mostly up to 92.4 µM; activity change, negative = inhibition: at the top concentration
# Method in brief: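 Antagonist mode: compounds are added alongside the adenylyl cyclase activator NKH477 (0.25 uM final) to CRE-bla HEK293T cells for 3 h. LiveBLAzer FRET substrate, 2 h at room temperature, reports bla expression.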
SMILES,"activity change, negative = inhibition",Potency
CC(C)=CC(C)(C)C,-1.24% (inactive),
CCCC/C=C/CCCCO,7.83% (inactive),
C[C@H](CS)C(=O)N1CCC[C@H]1C(=O)O,-3.92% [at 42.4 µM] (inactive),
CCCCCC(C)OC(=O)COc1ccc(Cl)c2cccnc12 (configuration not stated),-3.17% (inactive),
Cc1ccccc1N=Nc1ccc(N=Nc2c(O)ccc3ccccc23)c(C)c1,-0.398% [at 42.4 µM] (inactive),
Brc1c(NC2=NCCN2)ccc2nccnc12,-5.12% [at 42.4 µM] (inactive),
CC1CN(c2ccccc2)NC1=O (configuration not stated),-7.89% (inactive),
O=C(NCC(O)CO)c1c(I)c(C(=O)NCC(O)CO)c(I)c(N(CCO)C(=O)CO)c1I (configuration not stated),-14.4% [at 42.4 µM] (inactive),
Oc1ccc(C2(c3ccc(O)c(C4CCCCC4)c3)CCCCC2)cc1C1CCCCC1,,21.7 µM (active)
Cc1cc(-c2ccc(N=Nc3cc(S(=O)(=O)O)c4ccccc4c3N)c(C)c2)ccc1N=Nc1cc(S(=O)(=O)O)c2ccccc2c1N,-22.3% (inactive),
CCN(CC)CC,14.1% (inactive),
CO,-2.64% (inactive),
O=C(c1ccccc1)c1ccc(O)cc1O,-2.88% (inactive),
C[C@H]1[C@H](NC(=O)/C(=N/OC(C)(C)C(=O)O)c2csc(N)n2)C(=O)N1S(=O)(=O)O (stereo in doubt),-1.56% [at 42.4 µM] (inactive),
Oc1ccc2ccccc2c1,5.56% (inactive),
CCOC(=O)[C@@H](C)Oc1ccc(Oc2nc3ccc(Cl)cc3o2)cc1,-0.625% (inactive),
COC(C(=O)O)c1ccccc1 (configuration not stated),15.1% (inactive),
CN(C)CC/C=C1\c2ccccc2COc2ccccc21,-3.98% [at 42.4 µM] (inactive),
Cn1c(N)nc2nc[nH]c2c1=O,-5.09% (inactive),
Cc1c(Nc2ncccc2C(=O)O)cccc1C(F)(F)F,1.75% [at 42.4 µM] (inactive),
O=C(CS(=O)Cc1ccco1)NC/C=C\COc1cc(CN2CCCCC2)ccn1 (configuration not stated),0.257% [at 42.4 µM] (inactive),
O=P(c1ccccc1)(c1ccccc1)c1ccccc1,-1.27% (inactive),
Oc1ccc(N=Nc2ccccc2)cc1,-39.8% (inactive),
O=S(c1cc(Cl)cc(Cl)c1O)c1cc(Cl)cc(Cl)c1O,-9.6% [at 42.4 µM] (inactive),
CN(CCCN1c2ccccc2CCc2ccccc21)CC(=O)c1ccc(Cl)cc1,0.168% [at 42.4 µM] (inactive),
C=C/C=C/C=C/CCCCC,0.0574% [at 18.9 µM] (inactive),
O=C1CCc2ccc(OCCCCN3CCN(c4cccc(Cl)c4Cl)CC3)cc2N1,16.8% [at 42.4 µM] (inactive),
CC(=O)OCC=C(C)C,1.17% [at 42.4 µM] (inactive),
NC1=NCC2c3ccccc3Cc3ccccc3N12 (configuration not stated),-1.75% [at 42.4 µM] (inactive),
